{"source": "paper PMC7819943", "about": "“Rice protein-binding microarrays: a tool to detect cis-acting elements near promoter regions in rice”", "note": "In all, about 35,000 sequences were measured (“fluorescence intensity (a.u.)”: median about 10,000, highest 2% from about 52,000 on). For the sample, the highest values were picked, then their nearest neighbours and some sequences at random.", "data": [{"target": "T1, OsWOX13 (Oryza sativa, UniProt Q5QMM3 1-267)", "T1 sequence": "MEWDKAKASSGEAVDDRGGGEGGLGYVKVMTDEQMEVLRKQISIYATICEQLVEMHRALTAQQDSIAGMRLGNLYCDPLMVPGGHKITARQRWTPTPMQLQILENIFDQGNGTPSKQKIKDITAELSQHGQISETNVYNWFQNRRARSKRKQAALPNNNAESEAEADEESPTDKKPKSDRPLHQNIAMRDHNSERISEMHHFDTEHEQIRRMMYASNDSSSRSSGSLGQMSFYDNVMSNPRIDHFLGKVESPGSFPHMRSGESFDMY", "experiment": "protein-binding microarray (RPBM); PBS, 2% BSA, 51.3 ng/ul salmon testes DNA, 50 uM zinc acetate, 200 nM TF, 25 C, 1 h; high values mean tight binding", "settings": "protein: recombinant; tags: N-terminal polyhistidine and DsRed monomer fusion (pET32a); label: CyDye5-dUTP incorporated in the synthesized complementary strand; 3' TTTTT single-stranded linker to array surface; dsDNA, one strand shown", "procedure,_shortened": "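Transcription factors were each fused at the N-terminus to a polyhistidine tag plus DsRed and expressed in E. coli BL21-CodonPlus before Ni–NTA purification. Binding to a double-stranded custom Agilent array was carried out with 200 nM protein at 25 °C for 1 h in PBS, 2% BSA, salmon testes DNA and 50 µM zinc acetate. The binding signal is per-feature fluorescence intensity, in arbitrary units, on an Axon 4000B scanner.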", "values": [{"sequence": "ATATGATTATGTGATAATGTTTGAGAGTACAAACAAATGACGGAGTCACCTAGTGCAG", "binding signal": "19000 fluorescence intensity (a.u.)"}, {"sequence": "AGTAGATTTTGACATGCTGTGTGTTAACAATGGGAGTAGACGGAGTCACCTAGTGCAG", "binding signal": "3550 fluorescence intensity (a.u.)"}, {"sequence": "AATCAGCTCTAAATTTAAATTGTGGCTGATAAATACGAGTCGGAGTCACCTAGTGCAG", "binding signal": "4450 fluorescence intensity (a.u.)"}, {"sequence": "AATTTACGATTGATTATTCATTCAGTGAGGCGCATGCGGTCGGAGTCACCTAGTGCAG", "binding signal": "32700 fluorescence intensity (a.u.)"}, {"sequence": "ACCATCATCAATTGATAGTTCTTGTTTCTCTAGTAGTAAGCGGAGTCACCTAGTGCAG", "binding signal": "9360 fluorescence intensity (a.u.)"}, {"sequence": "CCAATAATAACACTGATCACTGATCAATCATGGCATCATGCGGAGTCACCTAGTGCAG", "binding signal": "16000 fluorescence intensity (a.u.)"}, {"sequence": "CATGACAGCGTGCTTGGATCAACCGCTTTTGTCTTCTCCACGGAGTCACCTAGTGCAG", "binding signal": "3780 fluorescence intensity (a.u.)"}, {"sequence": "CGGTAGTGATTGATTCGGATGATTTCACCAGTAGGATTGGCGGAGTCACCTAGTGCAG", "binding signal": "65300 fluorescence intensity (a.u.)"}, {"sequence": "TTTAATTACTAATCAATTTCATACATTCATATAGTTTATTCGGAGTCACCTAGTGCAG", "binding signal": "55600 fluorescence intensity (a.u.)"}, {"sequence": "CCAATTTAATAAAATAAATTGATACTATAAATATTACAATCGGAGTCACCTAGTGCAG", "binding signal": "9090 fluorescence intensity (a.u.)"}, {"sequence": "TCATAAATTATTTATAATTGCCTTGCTTAATTTACGCCTTCGGAGTCACCTAGTGCAG", "binding signal": "28900 fluorescence intensity (a.u.)"}, {"sequence": "TAATTAATAATTAATTAATTATGTGTTAATTGCTTGCTCCCGGAGTCACCTAGTGCAG", "binding signal": "65500 fluorescence intensity (a.u.)"}, {"sequence": "ATTGACAAGATAGATTGTTGCCCAATTTTCGAAGATGCTCCGGAGTCACCTAGTGCAG", "binding signal": "42000 fluorescence intensity (a.u.)"}, {"sequence": "ACTAATCATCACATCGCTGTCTCAGATTCTCAGTGACAGACGGAGTCACCTAGTGCAG", "binding signal": "4120 fluorescence intensity (a.u.)"}, {"sequence": "TCTTGTAATTATTCTATGTTTAATACTCTAAATTAGCATCCGGAGTCACCTAGTGCAG", "binding signal": "20000 fluorescence intensity (a.u.)"}, {"sequence": "TTGATTGCAGATCAAATGCATGCAATAAGAATGGAGATGGCGGAGTCACCTAGTGCAG", "binding signal": "19600 fluorescence intensity (a.u.)"}, {"sequence": "GTTGAACTTATTCCAATCAAGGATCACGCATTCACGTTCACGGAGTCACCTAGTGCAG", "binding signal": "14100 fluorescence intensity (a.u.)"}, {"sequence": "AATGTGTTAACTAATCAACTCGTCTCCCATCTCCTGCAAGCGGAGTCACCTAGTGCAG", "binding signal": "5480 fluorescence intensity (a.u.)"}, {"sequence": "CATCAATTAATTGACATGATACTATCTACCTTGCGTGTCGCGGAGTCACCTAGTGCAG", "binding signal": "65000 fluorescence intensity (a.u.)"}, {"sequence": "CTGTCAATCTGCATATATCTGTCTCTCTTACTCACTAACACGGAGTCACCTAGTGCAG", "binding signal": "8750 fluorescence intensity (a.u.)"}, {"sequence": "AAGTGTTTGTAATTACTAAAATTTTGACATGAATTCAAATCGGAGTCACCTAGTGCAG", "binding signal": "8700 fluorescence intensity (a.u.)"}, {"sequence": "TTTGGAAATTATCTATGAATTTACCTAGTTTCATCGTCCACGGAGTCACCTAGTGCAG", "binding signal": "4970 fluorescence intensity (a.u.)"}, {"sequence": "TGCCACTCAAGTACAATTATTCCCATTAATTCGCTCCATTCGGAGTCACCTAGTGCAG", "binding signal": "5600 fluorescence intensity (a.u.)"}]}]}
